Measured values as given in PubChem BioAssay (NCATS).
Records with an inconclusive call do not appear. Where a call stands in place of a potency, no number is given. Calls of active or inactive are those of the source. The call rests on the fitted dose curve; in most records, active means well fitted curve in the direction sought with a large enough effect; inconclusive means small, poorly fitted or top-dose-only effect, or another doubt; inactive means no such curve, though single readings can be large; an effect the other way counts as inactive or inconclusive.

How the values were obtained:
[1] = Cytometric Cell-Based qHTS for Inhibitors of the mTORC1 Signaling Pathway in MEF (Tsc2-/-, p53-/-) Cells (AID 2660);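 further: Tsc2 and p53 null MEFs carrying empty vector with compound for 24 h; percent of cells above a phospho-rpS6 to PI ratio cutoff in each well; series mostly up to about 38 µM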
In short: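 Immunofluorescence qHTS of rpS6 Ser235/236 phosphorylation: MEFs (Tsc2-/-, p53-/-) treated 24 h, 37 C, in DMEM + 10% FBS. Alexa-488 signal normalized to PI count, referenced to rapamycin (7.5 nM) and DMSO; PI cell number recorded for viability.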

[2] = High Content Imaging Cell-Based qHTS for Inhibitors of the mTORC1 Signaling Pathway in MEF (Tsc2-/-, p53-/-) Cells (AID 2666);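 further: percent of cells scored positive for phospho-rpS6 Ser235/236 immunostaining by imaging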; further: potency means the concentration at half of the fitted maximal effect
In short: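 Tsc2-/-, p53-/- MEFs (empty-vector stable) grown in DMEM + 10% FBS were exposed to compounds for 24 hrs at 37 degree Celsius, fixed, and stained with Alexa-488 anti-phospho-rpS6 Ser235/236 plus Hoechst. Imaging gave the percentage of positive cells per well.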

[3] = High Content Imaging Cell-Based qHTS for Inhibitors of the mTORC1 Signaling Pathway in MEF Cells (AID 2667); further: potency means the concentration at half of the fitted maximal effect
In short: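 Tsc2-/-, p53-/- MEFs stably re-expressing WT Tsc2, grown in DMEM + 10% FBS, were treated with compounds for 24 hrs at 37 degree Celsius, fixed, and stained with Alexa-488 phospho-rpS6 Ser235/236 antibody plus Hoechst; results given as % positive cells.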

[4] = Cytometry Cell-Based qHTS for Inhibitors of the mTORC1 Signaling Pathway in MEF cells (AID 2668);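 further: Tsc2-/- p53-/- mouse embryonic fibroblasts stably re-expressing wild-type Tsc2; percent cells positive for phospho-rpS6 Ser235/236 relative to propidium iodide stain; series mostly up to about 38 µM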
In short: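 In MEFs grown in DMEM + 10% FBS, a 24 hrs compound exposure preceded imaging of phospho-rpS6 Ser235/236 by laser-scanning cytometry.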

Structure (SMILES)	outcome [1]	Potency [2]	Potency [3]	Potency [4]
NC(=S)NCCC[C@H](N)C(=O)O	inactive	inactive	inactive	inactive
CSc1nc(N)c2ncn([C@@H]3O[C@H](COP(=O)(O)OP(=O)(O)OP(=O)(O)O)[C@@H](O)[C@H]3O)c2n1	inactive	inactive	inactive	inactive
Nc1ncnc2c1ncn2[C@@H]1O[C@H](COP(=O)(O)CP(=O)(O)OP(=O)(O)O)[C@@H](O)[C@H]1O	inactive	inactive	inactive	inactive
CC(C)ON([C@@H](C(=O)NO)C(C)C)S(=O)(=O)c1ccc(-c2ccccc2)cc1	inactive	inactive	5.85 µM (active)	
O=C1/C(=C/c2ccsc2)CC/C1=C\c1cccs1	inactive	inactive	inactive	
C=CC(=O)c1ccc(CCCCCC)cc1	inactive	inactive	inactive	
O=C(O)CC1CC(c2ccccc2)=NO1 (stereo not drawn)	inactive	inactive	inactive	
CCCCC#Cc1nc(NC)c2ncn([C@@H]3O[C@H](CO)[C@@H](O)[C@H]3O)c2n1	inactive	inactive	inactive	inactive
C[N+](C)(C)CCOP(=O)(O)OP(=O)([O-])OC[C@H]1O[C@@H](n2ccc(N)nc2=O)[C@H](O)[C@@H]1O	inactive	inactive	inactive	
CCCCCCCC/C=C\CCCCCCCC(=O)NCCO	inactive	inactive	inactive	inactive
Cc1cc(NC2CCCCC2)nc(-n2nc(C)cc2C)n1	inactive	inactive	inactive	inactive
NC(=S)c1ccc[n+]([C@@H]2O[C@@H](COP(=O)([O-])OP(=O)(O)OC[C@H]3O[C@@H](n4cnc5c(N)ncnc54)[C@H](OP(=O)(O)O)[C@@H]3O)C(O)C2O)c1 (stereo partly drawn)	inactive	inactive	inactive	inactive
CNC(=O)[C@H]1O[C@@H](n2cnc3c(NCc4cccc(I)c4)ncnc32)[C@H](O)[C@@H]1O	inactive	inactive	inactive	
CC(C)CC(NP(=O)(O)O[C@@H]1O[C@@H](C)[C@H](O)[C@@H](O)[C@H]1O)C(=O)NC(Cc1c[nH]c2ccccc12)C(=O)O (stereo partly drawn)	inactive	inactive	inactive	
CC1OC1P(=O)(O)O (stereo not drawn)	inactive	inactive	inactive	inactive
C=C[C@H]1CN2CC[C@@H]1C[C@@H]2[C@@H](O)c1ccnc2ccc(OC)cc12	inactive	inactive	inactive	inactive
CCNC(=O)[C@H]1O[C@@H](n2cnc3c(N)nc(NCCc4ccc(CCC(=O)O)cc4)nc32)[C@H](O)[C@@H]1O	inactive	inactive	inactive	inactive
Nc1ncnc2c1ncn2[C@@H]1O[C@H](COP(=O)(O)OP(=O)(O)OP(=O)(O)OP(=O)(O)OC[C@@H]2O[C@H](n3cnc4c(N)ncnc43)[C@@H](O)[C@H]2O)[C@@H](O)[C@H]1O	inactive	inactive	inactive	inactive
CC(N)C(=O)OC(C)(C)Cc1ccc(Cl)cc1 (stereo not drawn)	inactive	inactive	inactive	inactive
OCC1O[C@H]([S-])[C@H](O)[C@@H](O)[C@@H]1O.[Au+] (stereo partly drawn)	inactive	inactive	inactive	inactive
CN1C2CC(OC(=O)[C@H](CO)c3ccccc3)CC1C1OC12 (stereo partly drawn)	inactive	inactive	inactive	inactive
CCOC(=O)N1CCN(/[N+]([O-])=N/Oc2ccc([N+](=O)[O-])cc2[N+](=O)[O-])CC1		13.1 µM (active)	inactive	
Nc1nc(SCc2ccc([N+](=O)[O-])cc2)c2ncn([C@@H]3O[C@H](CO)[C@@H](O)[C@H]3O)c2n1	inactive	inactive	inactive	inactive
